Screens deposited in PubChem by National Center for Advancing Translational Sciences (NCATS).
Shown are actives, neighbours in structure and some others; about 2.1% of the full set was active somewhere.
TDP43 rescue: TDP-43 toxicity inhibition in yeast; 1.8% of 410,000 active; Potency, µM (top dose mostly 46.1 µM), for inactives: at the highest dose growth rescue (activation), most hits filed as activators; TDP-43 expressing yeast growth rescue, BacTiter-Glo, 24 h; further: % of control where 0% means no effect; nearly all actives have a fitted effect of over 50% in size
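Luminescence from BacTiter-Glo reports growth of TDP-43-expressing yeast after 24 hr at 30 deg C with compound. Cells were raffinose-pregrown to mid-log, then seeded in galactose medium at OD600=0.02.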
FUS yeast rescue: suppressors of FUS proteinopathy in yeast. 0.24% of 390,000 active. Potency, µM (series often up to 76.6 µM), hits mostly activators. S. cerevisiae FUS-expressing, growth rescue, OD600, 24 h. AID 1347120;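 further: plate controls were DMSO vehicle for no effect and reference control for full effect; nearly all actives have a fitted effect of over 55% in size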
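Galactose (2%) drives FUS expression in yeast precultured in raffinose; seeding density OD 0.005. Test compounds incubated 24hr at 30C and 99% humidity before absorbance at 600 nm was measured.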
aSyn rescue: alpha-synuclein toxicity inhibition in yeast. 0.14% of 370,000 active. Potency, µM (doses to about 46.1 µM), for inactives: at the highest dose growth rescue (activation), hits mostly activators. Yeast expressing alpha-synuclein, growth rescue, BacTiter-Glo, 24 h. AID 652106; further: % of control where 0% means no effect; nearly all actives have a fitted effect of over 65% in size
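Readout is rescue of growth in alpha-synuclein-expressing yeast, so inhibitors of toxicity appear as activators. Growth after 24 hr at 30 deg C in galactose medium is quantified by luminescence.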
Abeta rescue: compounds reversing amyloid beta toxicity in yeast; yeast expressing A-beta42, growth rescue, OD600, 48 h; response scale: 0% DMSO, 100% iron-clioquinol control; Potency, µM (series often up to 46.1 µM), usual class: activators; 0.063% of 410,000 active; AID 1347071; further: nearly all actives have a fitted effect of over 55% in size
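Yeast A-beta toxicity model in growth medium with pinned compounds, 48 h at 30 C; growth read as absorbance at 600 nm. Normalized to FeCl3/clioquinol equimolar mix (positive) and DMSO (negative).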
Numbers without * were called inactive; i = inactive; ? = inconclusive; . = no result shown; [ ] = dose if it differs, or a comment. The call rests on the fitted dose curve; in most records, active means well fitted curve in the direction sought with a large enough effect; inconclusive means small, poorly fitted or top-dose-only effect, or another doubt; inactive means no such curve, though single readings can be large; an effect the other way counts as inactive or inconclusive. Potency means the concentration at half of the fitted maximal effect.

SMILES	TDP43 rescue	FUS yeast rescue	aSyn rescue	Abeta rescue
CCOc1cc(CNc2ccc(O)cc2)ccc1OCc1ccc(Cl)cc1	35.5µM*	i	.	i
Cc1ccc(Nc2nc3ccccc3s2)c(C)c1	25.1µM*	i	-0.8%	i
CN(C(=O)C1CCN(c2cncnc2)CC1)C1CCCCC1	.	i	.	.
CC(C)(C)c1ccc(Cn2cnc(-c3ccc([N+](=O)[O-])cc3)c2)cc1	31.6µM*	.	3.8%	i
CC(=O)c1ccc(-c2cnc3c(NC=O)cc(-c4ccccc4Oc4ccccc4)cn23)cc1	?	25.1µM*	10.6%	i
Cc1ccc(C2C(C(=O)c3cc4ccccc4o3)=C(O)C(=O)N2CCN2CCOCC2)cc1 (configuration not stated)	5.2%	i	3.7%	.
COC(=O)[C@]12C[C@H](CC(=O)NCC34CC5CC(CC(C5)C3)C4)C(=O)N(Cc3cccc4ccccc34)C1=C[C@H](C(C)(C)C)O[C@@H]2C	.	i	.	.
Clc1cccc(Nc2ncnc3c2nc2n3CCCCC2)c1	15.8µM*	i	.	i
COCCCN1C(=O)[C@H](CC(=O)N2CCCCC2)[C@]2(C(=O)OC)CCCCC=C12	.	i	.	.
Cc1cccc(N2C(=O)C(Oc3ccc(Cl)cc3Cl)C2C=O)c1C (configuration not stated)	15.8µM*	.	-51.3%	i
CC(=O)n1nc(-c2ccccc2)cc1-c1ccccc1	12.6µM*	i	17.3%	i
O=C(NCCCN1CCN(c2ccc(F)cc2)CC1)NCc1ccccc1	.	i	.	.
C=C(C)CSc1nc2sc3c(c2c(=O)n1Cc1ccccc1)CC(C)(CC)OC3 (configuration not stated)	2.0%	i	.	i
O=C(NC(=S)Nc1ccc(N2CCCCC2)c(Cl)c1)c1cccs1	35.5µM*	.	-17.6%	i
CSc1nccc(N2CCN(c3ccc(F)cc3)CC2)n1	-8.5%[0.397 µM]	i	5.7%	i
COc1cccc(-c2nc(SCC(=O)Nc3ccc4c(c3)OCO4)c(-c3ccccc3)[nH]2)c1	22.4µM*	?	.	i
COc1ccc(C(C(=O)NC2CCCC2)n2c(CSCCOc3ccccc3)nc3ccccc32)cc1 (configuration not stated)	5.0%	17.8µM*	-2.8%	i
O=C(CSc1c2c(nc3cc(Cl)ccc13)CCCC2)N1CCN(c2ccccc2F)CC1	35.5µM*	i	.	i
COc1ccc(-c2nc(C(=O)Nc3cccc(C(C)=O)c3)nn2-c2ccc(Cl)cc2)cc1	0.2%	?	.	i
CCc1ccc(CNC(=O)CN2CCSc3ccccc32)cc1	25.1µM*	i	10.7%	?
Cc1ccc(S(=O)(=O)NCCc2csc(-c3ccc(Cl)cc3)n2)cc1	20µM*	i	.	?
O=C(NCCc1ccccc1Cl)c1cc2ccccn2n1	-13.9%	i	.	i
COC(=O)CN1C(=O)CSc2ccc(S(=O)(=O)Nc3ccc(C)c(Cl)c3)cc21	3.9%	i	.	i
O=C(NCc1nc2ccccc2[nH]1)C1=C[C@H](C2CCCCC2)C[C@H](OCCCCO)O1	9.0%	i	-6.0%	i
COc1ccccc1N(C)S(=O)(=O)c1ccc(Cl)c(C(=O)Nc2cccc(C)n2)c1	4.5%	i	7.3%	i
SMILES	TDP43 rescue	FUS yeast rescue	aSyn rescue	Abeta rescue
CN(Cc1ccccc1)C(=O)OCc1cn(Cc2ccc(F)cc2)nn1	.	i	.	.
OC(CBr)C[n+]1cc(Br)cc2ccccc21 (configuration not stated)	.	.	-9.5%	.
O=S(=O)(Nc1ccc(C(F)(F)F)cc1)c1ccc2c(c1)OCCO2	?	i	22.7%	?
CC(C)(C)c1ccc(C2=CC(c3ccccc3)n3ncnc3N2)cc1 (configuration not stated)	23.5%	i	-6.6%	i
CCOc1cccc2sc(N3CCN(C(=O)C(C)(C)C)CC3)nc12	11.2µM*	i	.	i
O=C1CC(Sc2nnc(-c3ccccc3O)o2)C(=O)N1c1ccccc1 (configuration not stated)	?	?	?	i
O=c1cc2c(nn1Cc1cccc([N+](=O)[O-])c1)-c1ccccc1CC2	28.2µM*	i	1.8%	i
Cc1ccc(S(=O)(=O)Nc2cccc3cccnc23)cc1	35.5µM*	i	?	i
Cc1cc(NC(=O)N2CCC(CN3CCCCCC3)CC2)ccc1Br	9.8%	i	.	i
CCCCCCCCN1C(=O)[C@@H](CC(=O)N2CCSCC2)C[C@@]2(C(=O)OC)C1=C[C@H](C(C)C)O[C@@H]2C1CC1	.	4.47µM*	.	.
Cc1cc(C)c(NC(=O)COC(=O)C2CCC2)c(Cl)c1	17.4%	i	-6.0%	i
CC1CCCN(CCOCCOc2ccc(Br)cc2Cl)C1 (configuration not stated)	-16.1%	i	16.7%	i
CCC1CN(C(=O)N2CCC(C(=O)N3CCN(c4cc(C)ccc4C)CC3)CC2)c2ccccc2O1 (configuration not stated)	22.4µM*	?	.	i
COc1ccc(N2CCN(S(=O)(=O)c3ccc4c(c3)CC(C)N4C(C)=O)CC2)cc1 (configuration not stated)	-9.3%	i	.	i
CC1(OC(=O)C2CCCC2)C(=O)C=C2C=C(c3ccsc3)N(CC3CC3)C=C2C1=O (configuration not stated)	20.3%	i	0.6%	i
COc1cccc(NC(=S)NC(=O)c2cncc(Br)c2)c1	12.6µM*	i	-7.1%	?
COC(=O)[C@]12C[C@H](CC(=O)N3CCCC3)C(=O)N(Cc3ccco3)C1=C[C@H](C1CCCC1)O[C@@H]2C	.	i	.	.
Cc1csc(NC(=O)Cc2ccc(Br)cc2)n1	10µM*	i	-11.4%	i
O=C(Nc1nc(-c2ccccn2)cs1)c1cc2ccccc2o1	?	i	?	i
CCOC(=O)c1cccc(-c2cc(C(=O)OC)c3n(c2=O)CCC3)c1	.	i	.	.
Cc1ccc(S(=O)(=O)N(CC(=O)N2CCN(c3ccc(F)cc3)CC2)C2CCCCC2)cc1	20µM*	?	8.7%	i
COc1cccc(C(=O)Oc2ccc3ccc(O)cc3c2)c1	20µM*	i	-1.5%	i
CCOC(=O)N/N=C/c1c(C)nn(-c2cccc(C(F)(F)F)c2)c1Cl	12.6µM*	i	-22.5%	?
CCc1nnc(NC(=O)c2nc(SCc3ccc(F)cc3)ncc2Cl)s1	15.8µM*	?	.	i
Cc1c2n(c3ccccc13)CC/C2=N\O	11.2µM*	i	3.8%	i
CC(=O)OC[C@@H]1CN(Cc2ccccc2)C[C@H](n2cnc3c(NC(C)C)ncnc32)O1	19.8%	i	-3.0%	i
CCC(=O)Nc1ccc(Cl)c(NC(=S)NC(=O)c2ccco2)c1	11.2µM*	i	-2.0%	i
CC1CCN(c2c([N+](=O)[O-])nn(-c3ccc4c(c3)OCCO4)[n+]2[O-])CC1	12.6µM*	?	15.5%	i
